Screens: PubChem BioAssay, National Center for Advancing Translational Sciences (NCATS)
RORg inh: ROR gamma (mouse) transcription inhibition; P51450; Drosophila S2 Gal4-RORgamma UAS-luciferase reporter, 20 h; Potency, µM (titrated, usually from 53.6 µM), without a hit: top-dose activity change, negative = inhibition, hits mostly inhibitors; 310,000 tested, 5.4% active; AID 2551; also: nearly all actives have a fitted effect of over 60% in size
Target sequence (P51450 whole entry, looked up, the tested form may be a part): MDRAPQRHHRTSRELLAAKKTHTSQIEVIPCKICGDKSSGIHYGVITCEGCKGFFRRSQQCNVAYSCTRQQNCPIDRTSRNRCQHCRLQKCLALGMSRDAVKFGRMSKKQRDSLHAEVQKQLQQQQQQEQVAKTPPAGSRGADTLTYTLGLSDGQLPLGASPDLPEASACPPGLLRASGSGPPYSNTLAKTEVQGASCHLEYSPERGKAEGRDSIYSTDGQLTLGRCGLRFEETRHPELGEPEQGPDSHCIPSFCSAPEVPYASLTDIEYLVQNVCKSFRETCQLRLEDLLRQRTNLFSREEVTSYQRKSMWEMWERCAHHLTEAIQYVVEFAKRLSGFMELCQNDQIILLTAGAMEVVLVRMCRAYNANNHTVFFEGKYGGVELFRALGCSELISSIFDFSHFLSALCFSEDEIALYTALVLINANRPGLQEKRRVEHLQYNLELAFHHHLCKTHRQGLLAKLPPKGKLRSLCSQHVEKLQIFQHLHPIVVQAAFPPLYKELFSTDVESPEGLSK
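Compounds are pin-transferred onto Drosophila Schneider cells expressing a copper-inducible Gal4–ROR gamma transactivation domain fusion. After 1 hr, copper sulfate is added to 700 uM final; luciferase is read 20 hr later.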
Tau ThT inhib: blocks human tau fibril formation measured by thioflavin T; P10636; recombinant tau K18 P301L, heparin-induced fibrillization, ThT fluorescence; Potency, µM (series often up to 57.4 µM), for the others: at the top dose activity, negative = inhibition, most hits filed as inhibitors; 270,000 tested, 2.1% active; AID 1460; also: nearly all actives have a fitted effect of over 55% in size
Target sequence (P10636 561-689 P618L limits assumed): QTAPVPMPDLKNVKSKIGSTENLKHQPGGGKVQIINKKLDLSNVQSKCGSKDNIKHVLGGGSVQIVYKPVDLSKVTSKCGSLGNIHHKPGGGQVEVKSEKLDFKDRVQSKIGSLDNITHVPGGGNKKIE
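In this qHTS, human K18 P301L tau is incubated with compound and heparin for 6 hr at 37 C, and Thioflavin T fluorescence then reports fibril load.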
Tau FP inhib: blocks human tau fibril formation measured by polarization. P10636. 280,000 tested, 0.39% active. Potency, µM (titrated, usually from 57.7 µM), inactives show at the top dose activity, negative = inhibition, most hits filed as inhibitors. K18 P301L tau heparin fibrillization, Alexa594 FP, 6 h. AID 1468; also: nearly all actives have a fitted effect of over 55% in size
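Heparin (20 uM) drove fibril formation of recombinant tau K18 P301L, 15 uM unlabeled with 0.24 uM Alexa 594 label, for 6 hr at 37 C in 100 mM sodium acetate pH 7. Fluorescence polarization (555/632 nm) read 1 hr after 30 uM ThT.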
Tau fluor counter: counter-screen for tau fibril formation inhibitors. tau K18 P301L Alexa594 fluorescence, heparin fibrillization. Potency, µM (top dose mostly 57.7 µM), inactives show top-dose activity change, negative = decrease. 280,000 tested, 0.93% active. AID 1463; also: nearly all actives have a fitted effect of over 55% in size
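Human tau K18 P301L (15 uM unlabeled, 0.24 uM Alexa 594-labeled) in 100 mM sodium acetate pH 7 with 20 uM heparin, 6 hr at 37 C. ThT 30 uM added, 1 hr ambient; Alexa 594 FP and total fluorescence read at 555/632 nm.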
VP16 counter: inhibits Gal4-VP16 luciferase reporter, ROR gamma counter-screen; AID 2546; 310,000 tested, 3.5% active; Potency, µM (titrated, usually from 53.6 µM), inactives show top-dose activity, negative = inhibition, actives largely listed as inhibitors; Drosophila S2 Gal4-VP16 UAS-luciferase, luminescence, 20 h;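 also: Gal4-VP16 expression switched on by copper sulfate through the metallothionein promoter; nearly all actives have a fitted effect of over 50% in size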
* = called active by the depositor; [ ] = another dose, or the depositor's remark. Compounds with a hit are over-represented: about 7.3% of the library has one in this group of screens. Calls follow the shape of the dose curve; as a rule, active = well fitted curve in the direction sought with a large enough effect; inconclusive = small, poorly fitted or top-dose-only effect, or another doubt; inactive = no such curve, though single readings can be large; an effect the other way counts as inactive or inconclusive. % is scaled to controls: 0 for no effect and ±100 for the full control effect; potency is read from the fitted curve at half-maximal effect.

`O=C(NNC(=S)Nc1ccc(F)cc1)C1CC1c1ccc(Cl)cc1` (configuration not stated) gave RORg inh inconclusive, Tau ThT inhib inconclusive, Tau FP inhib 4%, Tau fluor counter -1% and VP16 counter 20µM*.
`CC1=Nc2nc(N3CCCCC3)c(C#N)c3c4c(nc(c23)N1)N(c1ccc(C(C)C)cc1)C(=O)C4` gave RORg inh 42%, Tau ThT inhib 13µM*, Tau FP inhib inconclusive, Tau fluor counter -30% and VP16 counter -14%.
For COCCNC(=S)NC(=O)c1ccc(C(C)(C)C)cc1 the results were RORg inh 2µM*, Tau ThT inhib inconclusive, Tau FP inhib -5%, Tau fluor counter -22% and VP16 counter 11µM*.
O=C(Nc1ccc(N2CCOCC2)cc1)c1ccncc1 was read as RORg inh 21%, Tau ThT inhib inconclusive, Tau FP inhib 2%, Tau fluor counter -8% and VP16 counter -13%.
For O=C(C1CCN(c2ncnc3c2nc2n3CCCCC2)CC1)N1CCN(c2ccccc2F)CC1 the results were RORg inh inconclusive, Tau ThT inhib -11%, Tau FP inhib 11%, Tau fluor counter 6% and VP16 counter -24%.
Cc1ccc(Nc2cc(-c3ccccc3)nc(C)n2)cc1 was read as Tau ThT inhib -6%, Tau FP inhib 3% and Tau fluor counter inconclusive.
`C=C/C1=C/Cc2ccccc2[C@H](C[N+](=O)[O-])C(C(C)=O)(C(=O)OC)C1` (some centres not stated) gave RORg inh -2%, Tau ThT inhib -3%, Tau FP inhib -2%, Tau fluor counter 2% and VP16 counter 2%.
Screening CCC(=O)NNc1nc2c(F)cc(F)cc2s1 returned RORg inh -6%, Tau ThT inhib 4%, Tau FP inhib -2%, Tau fluor counter -2% and VP16 counter -28%.
CCOc1ccccc1NC(=O)c1nc2nc(C)cc(C(F)F)n2n1 was read as Tau ThT inhib -6%, Tau FP inhib -12% and Tau fluor counter -3%.
For Cc1c(Cl)cccc1NC(=S)NCCC(c1ccccc1)c1ccccc1 the results were RORg inh 0.63µM*, Tau ThT inhib -10%, Tau FP inhib 1%, Tau fluor counter -12% and VP16 counter 1.3µM*.
Screening COc1ccc(Nc2ncc(C(=O)N3CCN(c4ccc(OC)cc4)CC3)c3ccccc23)cc1 returned Tau ThT inhib inconclusive, Tau FP inhib inconclusive and Tau fluor counter 14µM*[quencher].
Screening CC1CCCCC1NC(=S)Nc1ccc(SC(F)F)cc1 (configuration not stated) returned RORg inh 6.3µM*, Tau ThT inhib -5%, Tau FP inhib inconclusive, Tau fluor counter inconclusive and VP16 counter 11µM*.
`CCNc1ncc2nc(C)c(=O)n(CCOC)c2n1` gave RORg inh -7% and VP16 counter 1%.
For COc1ccc(NC(=O)c2cc(C)no2)cc1 the results were RORg inh 2% and VP16 counter 19%.
`CCOC(=O)c1c(-c2ccc(C)cc2)csc1NC(=O)c1cc(=O)c2cc(C)ccc2o1` gave Tau ThT inhib 25µM*, Tau FP inhib inconclusive and Tau fluor counter -24%.
COc1cccc(NC(=O)C2CCN(S(=O)(=O)c3c(C)noc3C)CC2)c1 was read as Tau ThT inhib -2%, Tau FP inhib -1% and Tau fluor counter -6%.
For CCOC(=O)c1sc(NNC(=O)c2ccc(F)cc2)nc1C the results were RORg inh 0.71µM*, Tau ThT inhib 4%, Tau FP inhib 1%, Tau fluor counter -10% and VP16 counter 7.1µM*.
For Nc1ccc2nc(-c3ccc(Cl)cc3)[nH]c2c1 the results were RORg inh inconclusive, Tau ThT inhib 14µM*, Tau FP inhib 7%, Tau fluor counter 25µM*[quencher] and VP16 counter inconclusive.
For O=C(/C=C/Nc1ccccc1)c1ccccc1 the results were RORg inh -6%, Tau ThT inhib -1%, Tau FP inhib 4%, Tau fluor counter -5% and VP16 counter 5%.
CCCCNc1nc2ccccc2c2nc(-c3ccccc3)nn12 was read as Tau ThT inhib -8%, Tau FP inhib inconclusive and Tau fluor counter inconclusive.
Clc1ccc(N2CCN(Cc3ccco3)CC2)cc1 was read as RORg inh 7% and VP16 counter 19%.
`CCn1cc(C(=O)O)c(=O)c2cc(F)c(N3CCN(C(=S)NC(=O)c4c(OC)cccc4OC)CC3)cc21` gave RORg inh 4% and VP16 counter -7%.
Screening CC(C)CCNC(=O)c1nn(C)c2c1CSc1ccccc1-2 returned Tau ThT inhib 2%, Tau FP inhib -4% and Tau fluor counter 0%.
`Cc1ccc(C)c(NC(=S)NCCc2ccc(F)cc2)c1` gave RORg inh 2.5µM*, Tau ThT inhib -5%, Tau FP inhib -6%, Tau fluor counter -19% and VP16 counter 3.2µM*.
`Cc1ccccc1C(=O)Nc1ccc2c(C#N)c3nc4ccccc4nc3n2c1` gave RORg inh -2%, Tau ThT inhib 5µM*, Tau FP inhib -9%, Tau fluor counter inconclusive and VP16 counter -5%.
`O=C(Nn1cc(C(=O)Nc2ccc(F)cc2F)c2ccccc2c1=O)c1cnccn1` gave RORg inh 11µM*, Tau ThT inhib -4%, Tau FP inhib 4%, Tau fluor counter -3% and VP16 counter inconclusive.
O=C(Nc1nnc(-c2ccncc2)o1)c1cccc(N2C(=O)CCC2=O)c1 was read as RORg inh -26%, Tau ThT inhib -2%, Tau FP inhib 0%, Tau fluor counter 4% and VP16 counter 10%.
`COc1ccc(Cl)cc1Nc1cc(C)nc2nc(-c3ccccc3C)nn12` gave Tau ThT inhib 1%, Tau FP inhib -2% and Tau fluor counter -4%.
Screening CCN(CC)c1ccc(N=Cc2cc(Br)ccc2O)cc1 returned RORg inh 18µM*, Tau ThT inhib 16µM*, Tau FP inhib inconclusive, Tau fluor counter inconclusive and VP16 counter inconclusive.
Screening Cc1cc(Cl)ccc1OCC(=O)OCC(=O)Nc1ccc(F)c([N+](=O)[O-])c1 returned RORg inh inconclusive, Tau ThT inhib inconclusive, Tau FP inhib inconclusive, Tau fluor counter 11µM*[quencher] and VP16 counter 11%.
For O=C(NCc1ccccc1Cl)c1ccc2c(c1)N(Cc1ccccc1)C(=O)CS2 the results were Tau ThT inhib -2%, Tau FP inhib -10% and Tau fluor counter -25%.
`Clc1ccc(CN2C3=NCCN3c3ccccc32)cc1Cl` gave RORg inh 18µM*, Tau ThT inhib 6%, Tau FP inhib 1%, Tau fluor counter 4% and VP16 counter -16%.
For CCOc1ccc(-c2cnc3ccccc3n2)cc1 the results were RORg inh 3.5µM*, Tau ThT inhib inconclusive, Tau FP inhib -5%, Tau fluor counter -24% and VP16 counter 8.9µM*.
